# Data published in PubChem BioAssay (Tox21).
# Where “and” joins values, the source holds several entries; their conditions need not be identical. Equal values may be shown once. Results filed as inconclusive are left out. Entries that show only a call come without a potency. A structure can be active in one record and inactive in another. Calls of active or inactive are those of the source. Unless noted, calls come from the whole dose curve; as a rule, active = well fitted curve in the direction sought with a large enough effect in the repeat runs; inconclusive = weak or mixed curves; inactive = no such curve, though single readings can be large; an effect the other way counts as inactive or inconclusive.
# Legend:
# [1] = target: Thyrotropin-releasing hormone receptor (Homo sapiens) (UniProt P34981); test: qHTS assay to identify small molecule agonists of the thyrotropin-releasing hormone receptor (TRHR) signaling pathway (AID 1346891; calls by dose curve;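 note: HEK293 cells expressing TRHR with calcium dye readout; series mostly up to about 58 µM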)
# In short: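 Kinetic fluorescence (3 min, 1 s intervals) reported intracellular calcium after compound transfer onto TRHR-Hek293 cells pre-loaded with dye for 2 h at 37 °C.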
# [2] = Human pregnane X receptor (PXR) small molecule agonists, qHTS cell viability counter screen (AID 1346977); note: nearly all actives have a fitted effect of over 50% in size; note: potency is the fitted concentration of half-maximal effect
# In short: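 HepG2 cells stably carrying the PXR-Luc reporter are cultured with 5% charcoal-stripped FBS and treated with compounds for 24hr. CellTiter-Fluor is added at 23hr and fluorescence is read after 1hr.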
# [3] = Caspase-3/7 induction in HepG2 cells by small molecules, qHTS assay (AID 1346978); note: nearly all actives have a fitted effect of over 15% in size
# In short: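 Caspase-3/7 induction was measured by Caspase-Glo 3/7 luminescence (30 min, room temperature) after a 17 hr compound exposure of wild-type HepG2 cells seeded at 2,000 per well and pre-incubated 5 hr.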
# [4] = Caspase-3/7 induction in CHO-K1 cells by small molecules, qHTS cell viability counter screen (AID 1346979); note: nearly all actives have a fitted effect of over 35% in size; note: potency is the fitted concentration of half-maximal effect
# In short: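 Seeding: 1,500 CHO-K1 cells/well. Rest: 5hr, 37C. Treatment: compounds in DMSO, 16hr. Read: CellTiter-Fluor, 1hr, fluorescence.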
# [5] = Caspase-3/7 induction in CHO-K1 cells by small molecules, qHTS assay (AID 1346980); note: nearly all actives have a fitted effect of over 15% in size
# In short: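 Luminescent Caspase-Glo 3/7 read (30min, room temperature) quantified apoptosis induction. Cells were wild-type CHO-K1, treated with compound for 17hr at 37 C and 5% CO2.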
# [6] = Caspase-3/7 induction in HepG2 cells by small molecules, qHTS cell viability counter screen (AID 1346981); note: nearly all actives have a fitted effect of over 30% in size; note: potency is the fitted concentration of half-maximal effect
# In short: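 CellTiter-Fluor fluorescence measured viability in the same wells used for Caspase-Glo 3/7. HepG2 (wild type) at 2,000 cells/well were pre-incubated 5 hr, dosed, and given reagent at 16 hr, with 1 hr further at 37C.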
# [7] = target: Nuclear receptor subfamily 1 group I member 2 (Homo sapiens) (UniProt O75469); test: Human pregnane X receptor (PXR) small molecule agonists, qHTS assay (AID 1346982); note: nearly all actives have a fitted effect of over 35% in size; note: potency is the fitted concentration of half-maximal effect
# In short: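 Agonist mode: luminescence from ONE-Glo after 24 h compound exposure at 37C in HepG2 cells carrying hPXR-responsive CYP3A4 luciferase, plated in charcoal-stripped serum medium 5 h beforehand.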
# [8] = target: Nuclear receptor subfamily 1 group I member 2 (Rattus norvegicus) (UniProt Q9R1A7); test: Rat pregnane X receptor (rPXR) activation by small molecules, qHTS assay (AID 1346983); settings: rPXR luciferase reporter cells, One-Glo luminescence, 24 h; max activation: stronger effect = higher value; note: nearly all actives have a fitted effect of over 20% in size
# In short: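 Luminescent readout (One-Glo luciferase, 30 min room temperature) followed 24 hr compound treatment at 37 C of rPXR cells plated 2,000 per well and preincubated 5hr; qHTS format with compounds delivered in DMSO.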
# [9] = target: Nuclear receptor subfamily 1 group I member 2 (Homo sapiens) (UniProt O75469); test: Human pregnane X receptor (PXR) activation by small molecules, qHTS assay (AID 1346985); note: nearly all actives have a fitted effect of over 40% in size; note: potency is the fitted concentration of half-maximal effect
# In short: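 DPX-2 cells (HepG2 co-transfected with a PXR response element and a CYP3A4-promoter luciferase construct) were seeded at 2,000 per well, rested 5 hr at 37C, then exposed to DMSO-dissolved compounds for 24 hr. Activation was read as luciferase luminescence.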
# [10] = target: Cytochrome P450 2D6 (Homo sapiens) (UniProt P10635); test: Cytochrome P450 Family 2 Subfamily D Member 6 (CYP2D6) small molecule antagonists: luciferase reporter qHTS assay (AID 1671196); note: nearly all actives have a fitted effect of over 50% in size; note: potency is the fitted concentration of half-maximal effect
# In short: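 CYP2D6 activity was followed as luminescence from its luciferin product after a 1 h NADPH-driven reaction at room temperature. Enzyme-substrate mix and compound were pre-incubated for 10 min, and the signal was read 20 min after adding detection reagent.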
# [11] = target: Cytochrome P450 2C19 (Homo sapiens) (UniProt P33261); test: Cytochrome P450 Family 2 Subfamily C Member 19 (CYP2C19) small molecule antagonists: luciferase reporter qHTS assay (AID 1671197); note: nearly all actives have a fitted effect of over 65% in size; note: potency is the fitted concentration of half-maximal effect
# In short: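 First, compounds are pinned into enzyme-substrate mix and held 10 min at room temperature. Second, NADPH regeneration solution is added and plates incubate 1 h at 37C. Third, detection reagent is added and luminescence read after 20 min.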
# [12] = target: Cytochrome P450 2C9 (Homo sapiens) (UniProt P11712); test: Cytochrome P450 Family 2 Subfamily C Member 9 (CYP2C9) small molecule antagonists: luciferase reporter qHTS assay (AID 1671198); note: nearly all actives have a fitted effect of over 50% in size; note: potency is the fitted concentration of half-maximal effect
# In short: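 Enzyme-substrate mix preincubated with compound 10 min at room temperature; reaction started with NADPH regeneration solution, 1 h 37C. Luminescent luciferin product read after 20 min detection reagent.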
# [13] = target: Cytochrome P450 1A2 (Homo sapiens) (UniProt P05177); test: Cytochrome P450 Family 1 Subfamily A Member 2 (CYP1A2) small molecule antagonists: luciferase reporter qHTS assay (AID 1671199); note: nearly all actives have a fitted effect of over 50% in size; note: potency is the fitted concentration of half-maximal effect
# In short: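 Luminescence from luciferin formed by CYP1A2 from a proluciferin substrate, read 20 min after detection reagent. Compound was pre-incubated 10 min with enzyme-substrate, and reaction started with NADPH regeneration solution for 1 h at room temperature; furafylline control.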
# [14] = target: Voltage-gated inwardly rectifying potassium channel KCNH2 (Homo sapiens) (UniProt Q12809); test: Human Ether-a-go-go-Related Gene (hERG) channel small molecule antagonists: fluorescence cell-based qHTS assay (AID 1671200)
# In short: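 First, 1000 cells per well are seeded and cultured overnight at 37 C. Next, FluxOR II dye is loaded for 1 h at room temperature, protected from light. After 10 more minutes, stimulus is added and fluorescence is read.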
# [15] = target: Cytochrome P450 3A4 (Homo sapiens) (UniProt P08684); test: Cytochrome P450 Family 3 Subfamily A Member 4 (CYP3A4) small molecule antagonists: luciferase reporter qHTS assay (AID 1671201); note: nearly all actives have a fitted effect of over 50% in size; note: potency is the fitted concentration of half-maximal effect
# In short: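 Enzyme and proluciferin substrate are mixed with test chemicals for 10 min, then NADPH regeneration system drives turnover for 1 h at room temperature. A detection reagent halts the reaction; luminescence after 20 min gives relative activity.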
# Sequence of Cytochrome P450 2C19 (Homo sapiens) (P33261 whole entry, looked up): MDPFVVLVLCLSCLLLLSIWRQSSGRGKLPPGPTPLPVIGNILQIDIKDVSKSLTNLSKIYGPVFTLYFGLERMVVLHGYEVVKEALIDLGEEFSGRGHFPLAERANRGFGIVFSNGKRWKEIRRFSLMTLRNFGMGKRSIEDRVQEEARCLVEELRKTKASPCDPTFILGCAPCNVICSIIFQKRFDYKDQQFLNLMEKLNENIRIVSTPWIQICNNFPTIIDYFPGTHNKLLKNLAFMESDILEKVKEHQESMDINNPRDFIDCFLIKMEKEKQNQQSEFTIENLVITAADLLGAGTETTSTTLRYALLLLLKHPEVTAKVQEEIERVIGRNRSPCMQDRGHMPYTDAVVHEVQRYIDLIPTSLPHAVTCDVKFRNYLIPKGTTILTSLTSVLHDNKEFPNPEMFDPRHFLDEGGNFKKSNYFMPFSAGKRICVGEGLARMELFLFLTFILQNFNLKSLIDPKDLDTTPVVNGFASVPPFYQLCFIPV
# Sequence of Nuclear receptor subfamily 1 group I member 2 (Homo sapiens) (O75469 whole entry, looked up): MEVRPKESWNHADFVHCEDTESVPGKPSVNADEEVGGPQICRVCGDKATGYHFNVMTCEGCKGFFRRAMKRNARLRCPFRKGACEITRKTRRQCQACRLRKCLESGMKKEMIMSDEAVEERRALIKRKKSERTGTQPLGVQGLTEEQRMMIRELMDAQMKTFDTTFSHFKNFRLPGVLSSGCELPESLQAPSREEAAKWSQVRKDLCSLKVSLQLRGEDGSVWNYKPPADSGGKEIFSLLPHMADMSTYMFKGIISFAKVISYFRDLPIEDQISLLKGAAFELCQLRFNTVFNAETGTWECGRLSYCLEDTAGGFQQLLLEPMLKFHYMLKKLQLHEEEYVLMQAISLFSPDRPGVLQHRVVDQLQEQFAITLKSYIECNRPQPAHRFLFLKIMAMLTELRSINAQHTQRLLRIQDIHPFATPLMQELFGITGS
# Sequence of Voltage-gated inwardly rectifying potassium channel KCNH2 (Homo sapiens) (Q12809 whole entry, looked up): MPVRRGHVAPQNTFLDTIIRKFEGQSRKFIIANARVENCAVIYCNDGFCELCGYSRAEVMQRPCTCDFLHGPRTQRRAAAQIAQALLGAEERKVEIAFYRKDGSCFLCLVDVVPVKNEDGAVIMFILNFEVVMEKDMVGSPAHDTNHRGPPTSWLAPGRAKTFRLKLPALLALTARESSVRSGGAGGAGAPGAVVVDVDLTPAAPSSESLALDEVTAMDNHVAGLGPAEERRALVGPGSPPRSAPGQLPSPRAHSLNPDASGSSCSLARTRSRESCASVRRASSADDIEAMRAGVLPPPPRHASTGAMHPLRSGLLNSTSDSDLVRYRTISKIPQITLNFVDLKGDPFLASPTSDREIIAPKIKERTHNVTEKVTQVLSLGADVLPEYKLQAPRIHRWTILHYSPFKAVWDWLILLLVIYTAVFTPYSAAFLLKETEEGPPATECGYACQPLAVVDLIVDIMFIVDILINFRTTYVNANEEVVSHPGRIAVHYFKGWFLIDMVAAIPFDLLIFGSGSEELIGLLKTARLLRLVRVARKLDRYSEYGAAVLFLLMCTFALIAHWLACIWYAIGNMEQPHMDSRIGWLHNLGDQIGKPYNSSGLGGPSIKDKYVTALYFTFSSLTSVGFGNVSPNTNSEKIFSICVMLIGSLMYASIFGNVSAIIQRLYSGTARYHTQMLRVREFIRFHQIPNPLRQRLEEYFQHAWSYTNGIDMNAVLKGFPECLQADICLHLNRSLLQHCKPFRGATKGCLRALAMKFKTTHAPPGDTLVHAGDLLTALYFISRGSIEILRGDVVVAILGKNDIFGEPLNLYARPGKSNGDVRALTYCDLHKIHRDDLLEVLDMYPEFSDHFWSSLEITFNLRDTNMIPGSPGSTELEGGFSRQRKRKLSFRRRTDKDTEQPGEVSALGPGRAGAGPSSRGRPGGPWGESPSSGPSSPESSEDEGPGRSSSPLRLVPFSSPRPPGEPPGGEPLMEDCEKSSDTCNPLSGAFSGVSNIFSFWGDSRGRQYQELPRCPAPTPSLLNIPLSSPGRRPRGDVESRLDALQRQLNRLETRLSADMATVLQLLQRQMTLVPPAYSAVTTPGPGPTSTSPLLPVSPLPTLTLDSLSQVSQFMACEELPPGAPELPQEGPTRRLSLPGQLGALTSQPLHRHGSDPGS
# Sequence of Cytochrome P450 1A2 (Homo sapiens) (P05177 whole entry, looked up): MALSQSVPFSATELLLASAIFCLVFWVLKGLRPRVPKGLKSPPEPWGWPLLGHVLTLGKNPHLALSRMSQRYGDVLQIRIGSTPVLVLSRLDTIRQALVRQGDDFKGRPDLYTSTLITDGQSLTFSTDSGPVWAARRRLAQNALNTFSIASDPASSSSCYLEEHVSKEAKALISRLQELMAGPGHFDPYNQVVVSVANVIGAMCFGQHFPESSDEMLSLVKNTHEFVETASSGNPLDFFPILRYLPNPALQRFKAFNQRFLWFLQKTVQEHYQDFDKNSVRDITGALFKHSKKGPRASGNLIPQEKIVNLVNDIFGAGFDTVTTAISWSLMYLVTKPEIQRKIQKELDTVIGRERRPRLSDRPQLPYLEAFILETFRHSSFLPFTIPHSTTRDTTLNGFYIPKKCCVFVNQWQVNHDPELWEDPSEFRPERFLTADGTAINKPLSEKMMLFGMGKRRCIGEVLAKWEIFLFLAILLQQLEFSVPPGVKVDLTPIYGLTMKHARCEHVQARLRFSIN
# Sequence of Thyrotropin-releasing hormone receptor (Homo sapiens) (P34981 whole entry, looked up): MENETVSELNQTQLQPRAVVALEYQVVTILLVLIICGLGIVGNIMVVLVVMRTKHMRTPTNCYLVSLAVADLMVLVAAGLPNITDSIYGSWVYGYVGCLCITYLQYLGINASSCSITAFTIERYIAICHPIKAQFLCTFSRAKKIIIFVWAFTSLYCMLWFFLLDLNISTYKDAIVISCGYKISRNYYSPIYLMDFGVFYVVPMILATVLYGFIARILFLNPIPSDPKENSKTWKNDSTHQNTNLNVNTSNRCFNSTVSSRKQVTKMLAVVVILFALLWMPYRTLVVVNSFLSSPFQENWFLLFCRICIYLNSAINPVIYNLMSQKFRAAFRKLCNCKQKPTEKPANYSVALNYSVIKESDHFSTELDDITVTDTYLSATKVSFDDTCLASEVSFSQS
# Sequence of Cytochrome P450 2C9 (Homo sapiens) (P11712 whole entry, looked up): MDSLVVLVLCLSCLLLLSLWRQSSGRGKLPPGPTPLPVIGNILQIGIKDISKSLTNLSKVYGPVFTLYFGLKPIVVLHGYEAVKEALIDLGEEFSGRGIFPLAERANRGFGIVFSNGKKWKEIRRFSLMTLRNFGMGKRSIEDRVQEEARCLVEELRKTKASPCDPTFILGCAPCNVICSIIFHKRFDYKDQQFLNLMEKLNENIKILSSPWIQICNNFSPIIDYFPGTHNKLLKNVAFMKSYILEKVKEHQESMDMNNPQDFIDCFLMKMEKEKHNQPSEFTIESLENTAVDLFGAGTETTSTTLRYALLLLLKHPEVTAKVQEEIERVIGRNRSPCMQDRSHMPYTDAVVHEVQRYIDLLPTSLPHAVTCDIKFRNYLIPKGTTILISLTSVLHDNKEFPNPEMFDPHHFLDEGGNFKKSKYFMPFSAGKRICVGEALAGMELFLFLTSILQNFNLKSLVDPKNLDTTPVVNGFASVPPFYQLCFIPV
# Sequence of Nuclear receptor subfamily 1 group I member 2 (Rattus norvegicus) (Q9R1A7 whole entry, looked up): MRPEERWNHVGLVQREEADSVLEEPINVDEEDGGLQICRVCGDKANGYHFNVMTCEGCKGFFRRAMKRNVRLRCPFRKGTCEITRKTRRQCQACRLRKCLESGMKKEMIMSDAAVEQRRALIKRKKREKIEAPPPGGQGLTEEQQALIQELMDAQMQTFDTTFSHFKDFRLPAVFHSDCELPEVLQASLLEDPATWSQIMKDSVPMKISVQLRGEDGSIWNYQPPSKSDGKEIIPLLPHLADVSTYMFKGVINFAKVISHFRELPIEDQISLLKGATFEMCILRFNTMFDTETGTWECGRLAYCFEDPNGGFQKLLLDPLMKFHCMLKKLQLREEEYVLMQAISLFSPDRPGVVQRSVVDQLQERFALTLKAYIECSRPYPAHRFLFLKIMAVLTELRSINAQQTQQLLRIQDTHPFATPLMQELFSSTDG
# Sequence of Cytochrome P450 2D6 (Homo sapiens) (P10635 whole entry, looked up): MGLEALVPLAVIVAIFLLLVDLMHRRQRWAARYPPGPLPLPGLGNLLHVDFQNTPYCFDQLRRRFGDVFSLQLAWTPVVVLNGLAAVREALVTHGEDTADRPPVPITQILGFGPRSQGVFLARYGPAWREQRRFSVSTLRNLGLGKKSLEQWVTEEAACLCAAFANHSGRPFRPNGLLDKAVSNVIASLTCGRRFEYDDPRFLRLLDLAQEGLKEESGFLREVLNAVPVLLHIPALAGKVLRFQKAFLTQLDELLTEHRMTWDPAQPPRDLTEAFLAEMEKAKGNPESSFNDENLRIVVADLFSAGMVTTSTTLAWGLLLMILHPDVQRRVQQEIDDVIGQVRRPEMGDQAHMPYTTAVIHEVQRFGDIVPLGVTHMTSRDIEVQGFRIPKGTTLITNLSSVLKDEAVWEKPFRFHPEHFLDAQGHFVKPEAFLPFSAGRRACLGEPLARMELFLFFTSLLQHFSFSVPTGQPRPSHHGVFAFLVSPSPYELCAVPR
# Sequence of Cytochrome P450 3A4 (Homo sapiens) (P08684 whole entry, looked up): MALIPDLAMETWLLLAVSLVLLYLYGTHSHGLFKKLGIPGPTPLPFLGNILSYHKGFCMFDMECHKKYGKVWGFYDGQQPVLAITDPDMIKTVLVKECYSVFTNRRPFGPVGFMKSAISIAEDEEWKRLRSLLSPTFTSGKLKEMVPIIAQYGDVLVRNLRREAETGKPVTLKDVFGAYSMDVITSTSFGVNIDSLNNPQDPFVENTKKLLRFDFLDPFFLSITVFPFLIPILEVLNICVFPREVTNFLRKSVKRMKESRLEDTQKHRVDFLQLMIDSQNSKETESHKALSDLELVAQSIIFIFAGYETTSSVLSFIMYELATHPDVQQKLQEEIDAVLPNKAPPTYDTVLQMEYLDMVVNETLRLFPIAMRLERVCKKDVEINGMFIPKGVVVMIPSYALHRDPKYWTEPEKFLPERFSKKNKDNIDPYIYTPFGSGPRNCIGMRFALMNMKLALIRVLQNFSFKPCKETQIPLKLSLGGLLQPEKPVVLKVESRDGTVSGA
SMILES,Potency [1],Potency [2],Potency [3],Potency [4],outcome [5],Potency [6],Potency [7],max activation [8],Potency [9],Potency [10],Potency [11],Potency [12],Potency [13],Potency [14],Potency [15]
COc1cc(O)c(C(=O)c2ccccc2)cc1S(=O)(=O)O,inactive,inactive,inactive,inactive and 13.3 µM (active),inactive,inactive,inactive,-1.72% (inactive),inactive,inactive,78.8 µM (active) and inactive,inactive,inactive,inactive,inactive
CCCCOCCOCCOC(C)=O,inactive,inactive,inactive,inactive,inactive,inactive,inactive,–,–,inactive,inactive,inactive,inactive,inactive,inactive
CCCCNC(=O)NS(=O)(=O)c1ccc(N)cc1,inactive,inactive,inactive,inactive,inactive,inactive,inactive,-2.23% (inactive),inactive,inactive,inactive,inactive,inactive,inactive,inactive
N[C@@H](Cc1c[nH]c2ccc(O)cc12)C(=O)O,inactive,inactive,inactive,inactive,inactive,inactive,inactive,-0.341% (inactive),inactive,34.6 µM (active),inactive,27.5 µM (active) and 34.7 µM (active),30.8 µM (active) and 30.9 µM (active),inactive,–
C/C=C/c1ccc(O)c(OC)c1,inactive,inactive,inactive,inactive,inactive,inactive,inactive,6.95% (inactive),inactive,inactive,7.96 µM (active) and 39.9 µM (active) and 8.71 µM (active),2.83 µM (active) and 20 µM (active) and 13.8 µM (active),20 µM (active) and 22.4 µM (active) and 11.5 µM (active),–,–
CC(=O)OC/C=C(C)/C=C/C=C(C)/C=C/C1=C(C)CCCC1(C)C,inactive,inactive,inactive,66.9 µM (active) and 68.6 µM (active) and inactive,inactive,inactive,59.6 µM (active) and 34.4 µM (active) and 15 µM (active),–,–,34.7 µM (active) and inactive,39 µM (active) and 35.6 µM (active),31 µM (active) and 31.7 µM (active) and 19.5 µM (active),inactive,–,–
Cc1c(N(C)CS(=O)(=O)O)c(=O)n(-c2ccccc2)n1C,inactive,inactive,inactive,inactive,inactive,inactive,inactive,-2.23% (inactive),inactive,inactive,–,–,–,–,inactive
COC(=O)c1ccc(O)cc1,inactive,inactive,inactive,inactive,inactive,inactive,inactive,-1.51% (inactive),inactive,inactive,inactive,inactive,32 µM (active) and 35.6 µM (active) and 27.5 µM (active),inactive,inactive
COc1ccccc1O,inactive,inactive,inactive,inactive,inactive,inactive,inactive,-3.23% (inactive),inactive,inactive,inactive,inactive,inactive and 52.6 µM (active),inactive,inactive
CN(C)Cc1cc(CN(C)C)c(O)c(CN(C)C)c1,inactive,inactive,inactive,inactive,inactive,inactive,inactive,–,–,79.6 µM (active) and inactive,inactive,inactive,inactive,inactive,inactive
NC(=O)N/N=C/c1ccc([N+](=O)[O-])o1,inactive,inactive and 27.3 µM (active) and 26.6 µM (active),inactive,inactive and 42.4 µM (active) and 29.8 µM (active),inactive,inactive and 58.4 µM (active),inactive and 7.7 µM (active),-4.99% (inactive),–,inactive,inactive and 39.9 µM (active) and 43.6 µM (active),inactive,inactive and 41.5 µM (active),–,inactive
C1CNCCN1,inactive,inactive,inactive,44.6 µM (active) and inactive,inactive,inactive,inactive,–,–,32.6 µM (active) and inactive and 2.03 µM (active),82 µM (active) and inactive and 72.1 µM (active),inactive,41.1 µM (active) and inactive,inactive,inactive
CC1=NN(c2ccccc2)C(=O)C1,inactive,inactive,inactive,inactive,inactive,inactive,inactive,-4.19% (inactive),inactive,31.9 µM (active) and inactive,71.4 µM (active) and inactive,11.3 µM (active) and 11.2 µM (active) and 17.4 µM (active),–,inactive,inactive
CCCCOCCOCCSC#N,inactive,inactive,inactive,inactive,inactive,inactive,32.3 µM (active) and 26.8 µM (active),–,–,inactive,8.4 µM (active) and inactive,inactive,6.67 µM (active) and 11.1 µM (active),inactive,inactive
O=c1cc[nH]c(=O)[nH]1,inactive,inactive,inactive,inactive,inactive,inactive,inactive,-0.198% (inactive),inactive,inactive,inactive,inactive,inactive,inactive,inactive
CCN(CC)CCOC(=O)c1ccc(N)cc1,inactive,inactive,inactive,inactive,inactive,inactive,inactive,-0.318% (inactive),inactive,5.95 µM (active) and 15.5 µM (active),inactive,inactive,inactive,inactive,inactive
CC(C)(C)CC(C)(C)c1ccc(O)c(-n2nc3ccccc3n2)c1,inactive,inactive,inactive,inactive,inactive,inactive,27.7 µM (active) and 11.9 µM (active),-2.63% (inactive),7.94 µM (active),40.5 µM (active) and inactive,36.1 µM (active) and 20 µM (active),20.3 µM (active) and 10 µM (active) and 12.3 µM (active),–,inactive,inactive
CCCCCCCC(=O)OCC(O)CO (stereo not given),inactive,inactive,inactive,inactive,inactive,inactive,inactive,-5.07% (inactive),inactive,39.9 µM (active),79.6 µM (active),inactive,inactive,inactive,inactive
CC(C)(C)NCC(O)c1ccc(O)c(CO)c1 (stereo not given),inactive,inactive,inactive,inactive,inactive,inactive,inactive,–,–,inactive,inactive,inactive,inactive,inactive,inactive
CCN1CCCC1=O,inactive,inactive,inactive,inactive,inactive,inactive,inactive,3.15% (inactive),inactive,inactive,inactive,inactive,inactive,inactive,inactive
COc1ccc(O)cc1,inactive,inactive,inactive,inactive,inactive,inactive,inactive,-2.37% (inactive),inactive,27.2 µM (active) and inactive,34.3 µM (active) and inactive,inactive,inactive,–,inactive
c1ccc2[nH]c(-c3cscn3)nc2c1,inactive,inactive,inactive,inactive,inactive,inactive,30.8 µM (active) and 770 nM (active) and 6.68 µM (active),–,–,39.9 µM (active) and 38.9 µM (active),35.8 µM (active) and 71 µM (active) and 34.7 µM (active),inactive,5.06 µM (active) and 2.83 µM (active) and 2.45 µM (active),–,–
CC1(C)O[C@@H]2[C@@H](CO[C@@]3(COS(N)(=O)=O)OC(C)(C)O[C@@H]23)O1,inactive,inactive,inactive,inactive,inactive,inactive,inactive,-4.73% (inactive),inactive,inactive,4.9 µM (active),inactive,inactive,inactive,inactive
CCCCCCCCOc1ccc(C(=O)c2ccccc2)c(O)c1,inactive,inactive,inactive,inactive,inactive,inactive,inactive,-2.91% (inactive),inactive,inactive,inactive and 35.6 µM (active),12.6 µM (active),inactive,–,inactive
NCCNc1cccc2ccccc12,inactive,50.1 µM (active) and inactive,inactive,66.9 µM (active) and inactive,inactive,inactive,inactive,-4.28% (inactive),inactive,5.02 µM (active) and 9.79 µM (active) and 12.3 µM (active),31.7 µM (active) and 21.9 µM (active) and 12.3 µM (active),20 µM (active) and 31 µM (active) and 27.5 µM (active),632 nM (active) and 778 nM (active) and 723 nM (active),inactive,31.7 µM (active) and inactive
Nc1cccc(N)c1,inactive,inactive,inactive,inactive,inactive,inactive,54.4 µM (active) and inactive,–,–,39.8 µM (active) and 31.3 µM (active) and inactive,56.3 µM (active) and 39.4 µM (active),70.9 µM (active),63.2 µM (active) and 39.4 µM (active) and 31.7 µM (active),–,–
